PubChem BioAssay AID1159580 (chemical genetic matrix, 2015)
“And” between values parts separate entries of the source, which are not always exact repeats. Identical values can stand only once. The campaign covered roughly 5,500 compounds. About 2,000 (36%) were called active. Roughly 18% stayed inconclusive and do not appear here. Rule as the data show it: active = normalized growth mostly below about 0.91 (no sharp cut-off); inconclusive = no clear call, values can overlap the other calls; inactive = mostly above about 0.92. Some of the results follow.

Assay: chemical genetic growth profiling, strain panel (AID 1159580);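 also: tested at 20 µM; growth read once vehicle control cultures reached saturation at 30 °C; 1 = growth at the plate median or of vehicle wells; lower values mean less growth of the strain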
Conditions: S. cerevisiae deletion strains, growth OD

Measured: normalized growth

CC(C)=CCCC1(C)C=Cc2c(O)c3c(c(CC=C(C)C)c2O1)OC12C(=CC4CC1C(C)(C)OC2(C/C=C(/C)C(=O)O)C4=O)C3=O (configuration not stated)
0.85 (active) and 0.869 (inactive): locus YHR030C, strain SLT2, stronger effect = lower value
active: locus YAL013W, strain DEP1, stronger effect = lower value 0.887 | locus YAL026C, strain drs2, stronger effect = lower value 0.895 | locus YAL030W, strain snc1, stronger effect = lower value 0.925 | locus YBL061C, strain skt5, stronger effect = lower value 0.87 | locus YBR009C, strain hhf1, stronger effect = lower value 0.803 | locus YBR023C, strain chs3, stronger effect = lower value 0.84 | locus YBR231C, strain swc5, stronger effect = lower value 0.559 | locus YBR279W, strain paf1, stronger effect = lower value 0.815 | locus YCL011C, strain gbp2, stronger effect = lower value 0.835 | locus YCL016C, strain dcc1, stronger effect = lower value 0.853 | locus YCL061C, strain MRC1, stronger effect = lower value 0.907 | locus YDL035C, strain GPR1, stronger effect = lower value 0.736 | locus YDL074C, strain BRE1, stronger effect = lower value 0.691 | locus YDL192W, strain arf1, stronger effect = lower value 0.901 | locus YDR069C, strain doa4, stronger effect = lower value 0.821 | locus YDR137W, strain rgp1, stronger effect = lower value 0.713 | locus YDR162C, strain NBP2, stronger effect = lower value 0.296 | locus YDR297W, strain sur2, stronger effect = lower value 0.889 | locus YDR318W, strain mcm21, stronger effect = lower value 0.879 | locus YDR335W, strain msn5, stronger effect = lower value 0.902 | locus YDR388W, stronger effect = lower value 0.897 | locus YDR392W, strain spt3, stronger effect = lower value 0.223 | locus YDR502C, strain sam2, stronger effect = lower value 0.849 | locus YEL003W, strain gim4, stronger effect = lower value 0.863 | locus YEL061C, strain CIN8, stronger effect = lower value 0.881 | locus YER015W, strain faa2, stronger effect = lower value 0.785 | locus YER155C, strain BEM2 (second series), stronger effect = lower value 0.758 | locus YER155C, strain BEM2, stronger effect = lower value 0.83 | locus YER167W, strain BCK2, stronger effect = lower value 0.874 | locus YFR010W, strain ubp6, stronger effect = lower value 0.891 | locus YGL086W, strain mad1, stronger effect = lower value 0.892 | locus YGL173C, strain kem1, stronger effect = lower value 0.82 | locus YGL248W, strain PDE1, stronger effect = lower value 0.791 | locus YGL253W, strain hxk2, stronger effect = lower value 0.877 | locus YGR135W, strain pre9, stronger effect = lower value 0.885 | locus YGR229C, strain SMI1, stronger effect = lower value 0.244 | locus YHR013C, strain ard1, stronger effect = lower value 0.605 | locus YHR027C, strain rpn1, stronger effect = lower value 0.894 | locus YHR129C, strain ARP1, stronger effect = lower value 0.808 | locus YHR142W, strain chs7, stronger effect = lower value 0.818 | locus YHR200W, strain rpn10, stronger effect = lower value 0.914 | locus YIL066C, strain RNR3, stronger effect = lower value 0.606 | locus YIL125W, strain kgd1, stronger effect = lower value 0.927 | locus YJL095W, strain BCK1 (second series), stronger effect = lower value 0.871 | locus YJL095W, strain BCK1, stronger effect = lower value 0.732 and 0.878 | locus YJL129C, strain trk1, stronger effect = lower value 0.653 | locus YJL164C, strain tpk1, stronger effect = lower value 0.758 | locus YJL166W, strain qcr8, stronger effect = lower value 0.77 | locus YJL187C, strain SWE1 (second series), stronger effect = lower value 0.838
inactive: locus YAL021C, strain ccr4, stronger effect = lower value 0.954 | locus YBR021W, strain FUR4, stronger effect = lower value 0.99 | locus YBR171W, strain sec66, stronger effect = lower value 0.979 | locus YBR229C, strain ROT2, stronger effect = lower value 0.988 | locus YCL029C, strain bik1, stronger effect = lower value 0.987 | locus YCL069W, strain vba3, stronger effect = lower value 0.945 | locus YCR088W, strain abp1, stronger effect = lower value 0.943 | locus YDL005C, strain med2, stronger effect = lower value 0.959 | locus YDL040C, strain nat1, stronger effect = lower value 0.959 | locus YDL101C, strain DUN1, stronger effect = lower value 0.894 | locus YDL185W, strain tfp1, stronger effect = lower value 0.986 | locus YDR001C, strain nth1, stronger effect = lower value 0.952 | locus YDR101C, strain arx1, stronger effect = lower value 0.93 | locus YDR150W, strain NUM1, stronger effect = lower value 0.932 | locus YDR159W, strain sac3, stronger effect = lower value 0.957 | locus YDR195W, strain ref2 1.11 | locus YDR334W, strain swr1, stronger effect = lower value 0.916 | locus YEL037C, strain rad23, stronger effect = lower value 0.967 | locus YEL061C, strain CIN8 (second series), stronger effect = lower value 0.935 | locus YER016W, strain bim1, stronger effect = lower value 0.967 | locus YER110C, stronger effect = lower value 0.98 | locus YER111C, strain swi4, stronger effect = lower value 0.977 | locus YGL078C, strain dbp3, stronger effect = lower value 0.965 | locus YGL167C, strain pmr1, stronger effect = lower value 0.915 | locus YGL227W, strain vid30, stronger effect = lower value 0.985 | locus YGL240W, strain doc1, stronger effect = lower value 0.966 | locus YGR252W, strain gcn5, stronger effect = lower value 0.882 | locus YHR079C, strain IRE1 (second series), stronger effect = lower value 0.98 | locus YHR079C, strain IRE1, stronger effect = lower value 0.89 | locus YHR094C, strain hxt1, stronger effect = lower value 0.983 | locus YIL073C, strain SPO22, stronger effect = lower value 0.796 | locus YIR030C, strain dcg1, stronger effect = lower value 0.967 | locus YJL092W, strain hpr5, stronger effect = lower value 0.946 | locus YJL115W, strain asf1, stronger effect = lower value 0.951 | locus YJL134W, strain LCB3, stronger effect = lower value 0.982 | locus YJL154C, strain vps35, stronger effect = lower value 0.983 | locus YJL168C, strain set2, stronger effect = lower value 0.98
